# Bioassay records: PubChem, The Scripps Research Institute Molecular Screening Center
# The list is not random: actives were taken first. Their share in the collection is about 3.3%.
# TLR4 MyD88 comp: inhibitors of human TLR4-MyD88 binding; O00206+Q99836; HeLa CL3-4 TLR4/MyD88 BLA complementation, FRET ratio; inhibition, % at 8.4 µM; 200,000 tested, 0.18% active; AID 861; in the data active means inhibition above about 25%;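 further: 0% = vehicle and 100% = reference inhibitor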
# Target sequence (O00206 whole entry, looked up): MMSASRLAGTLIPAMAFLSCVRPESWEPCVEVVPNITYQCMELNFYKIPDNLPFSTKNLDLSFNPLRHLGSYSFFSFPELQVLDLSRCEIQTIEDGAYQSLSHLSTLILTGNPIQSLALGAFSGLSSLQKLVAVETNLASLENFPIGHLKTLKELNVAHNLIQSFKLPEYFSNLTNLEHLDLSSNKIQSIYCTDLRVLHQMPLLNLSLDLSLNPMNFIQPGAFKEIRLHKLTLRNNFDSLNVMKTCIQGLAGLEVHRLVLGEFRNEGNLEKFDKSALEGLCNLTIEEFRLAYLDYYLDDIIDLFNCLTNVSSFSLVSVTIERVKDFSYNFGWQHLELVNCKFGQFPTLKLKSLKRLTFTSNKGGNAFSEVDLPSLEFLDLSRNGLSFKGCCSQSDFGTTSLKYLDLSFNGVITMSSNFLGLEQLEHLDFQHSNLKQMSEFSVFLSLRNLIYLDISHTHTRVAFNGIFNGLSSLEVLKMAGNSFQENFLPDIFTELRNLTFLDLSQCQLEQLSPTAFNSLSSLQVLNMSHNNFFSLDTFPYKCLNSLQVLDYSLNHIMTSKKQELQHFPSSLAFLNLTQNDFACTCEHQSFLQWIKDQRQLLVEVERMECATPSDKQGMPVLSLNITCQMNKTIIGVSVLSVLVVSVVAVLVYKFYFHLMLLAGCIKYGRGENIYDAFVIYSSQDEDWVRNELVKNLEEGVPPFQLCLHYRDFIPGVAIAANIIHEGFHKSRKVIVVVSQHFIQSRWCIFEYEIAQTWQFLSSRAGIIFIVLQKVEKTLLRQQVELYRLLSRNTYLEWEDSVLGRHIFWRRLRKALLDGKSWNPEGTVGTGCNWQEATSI
# Target sequence (Q99836 whole entry, looked up): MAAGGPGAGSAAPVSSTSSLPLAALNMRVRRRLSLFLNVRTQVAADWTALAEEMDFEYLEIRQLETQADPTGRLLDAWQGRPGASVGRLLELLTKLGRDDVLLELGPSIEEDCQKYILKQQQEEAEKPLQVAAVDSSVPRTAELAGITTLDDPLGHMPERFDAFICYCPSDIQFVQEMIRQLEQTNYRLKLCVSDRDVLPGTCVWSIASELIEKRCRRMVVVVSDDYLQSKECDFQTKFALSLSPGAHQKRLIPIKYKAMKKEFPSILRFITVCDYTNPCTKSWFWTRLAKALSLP
# rCAG RNA binder: r(CAG) repeat RNA binding; TO-PRO-1 dye displacement fluorescence; inhibition, % at 3 µM; 370,000 tested, 1.3% active; AID 651821;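 active means inhibition above the plate cutoff, the mean of all test compounds on that plate plus 3 SD, cut at about 35% in these data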;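 further: 0% = DMSO alone and 100% = 100 µM mitoxantrone as full dye displacement; higher means more dye released from RNA so lower well fluorescence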
# NOD2 RIPK2 PPI: inhibitors of human NOD2-RIPK2 interaction | inhibition, % at 4.98 µM | 360,000 tested, 0.38% active | CHO BLA complementation NOD2-RIPK2, CCF4 ratio | AID 624267; in the data active means inhibition above about 21%;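 further: 0% = vehicle only and 100% = reference blocker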
# ABHD5 PLIN5 PPI: blocks binding of human ABHD5 to perilipin-5. inhibition, % at 4 µM. 360,000 tested, 0.78% active. Split G. princeps luciferase complementation, luminescence, 4 h. Q00G26+Q8WTS1;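 active means inhibition above the mean inhibition across every tested compound plus 3 SD, cut at about 22% in these data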;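 further: 0% = DMSO only wells and the 100% control is not disclosed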
# PRMT1 FP inh: inhibitors of human PRMT1 | Q99873 | recombinant PRMT1, activity-based probe fluorescence polarization | inhibition, % at 2.79 µM | AID 652257 | 370,000 tested, 1.3% active;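 active means inhibition above about 21% made by adding two undisclosed values, limit read from the data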
# TLR9-MyD88 block: TLR9-MyD88 interaction inhibition. Q9NR96+Q99836. CHO BLA complementation TLR9-MyD88, CCF4 FRET ratio. inhibition, % at 4.98 µM. 340,000 tested, 0.21% active. AID 504734;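 active means inhibition above the mean over all tested compounds plus 3 SD, cut at about 21% in these data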;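 further: 0% = DMSO only wells and 100% = clavulanate BLA inhibitor control wells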
# rCAG binder conf: r(CAG) RNA repeat binding, confirmation; inhibition, % at 3 µM; shares compounds with rCAG RNA binder; TO-PRO-1 dye displacement fluorescence; 4,300 tested, 70% active;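 active means inhibition above a per-plate cutoff, the mean inhibition of sample wells plus 3 SD, cut at about 35% in these data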;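 further: loss of TO-PRO-1 fluorescence as compound displaces dye from 1x1 AA loop RNA; 0% = DMSO only wells and 100% = 100 µM mitoxantrone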
# DNA CAG counter: DNA CAG dye complex inhibition counter-screen; d(CAG) DNA oligo TO-PRO-1 dye displacement, fluorescence; AID 652068; inhibition, % at 3 µM; 4,300 tested, 94% active; shares compounds with rCAG RNA binder;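 active means inhibition above its plate's cutoff, the mean test-well inhibition plus 3 SD, cut at about 4.8% in these data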;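 further: 0% = DNA dye mix with DMSO and 100% = 100 µM mitoxantrone; hits displace the dye from DNA and so lower well fluorescence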
# dCAG dye DR: DNA CAG dye complex inhibition, dose response counter-screen. AID 686960. 250 tested, 20% active. IC50, µM. DNA CAG/GTC duplex TO-PRO-1 dye displacement fluorescence. shares compounds with rCAG RNA binder; in the data active means IC50 below about 10 µM
# * hit, by the source's call; i = inactive; x = not tested or not shown.
SMILES,TLR4 MyD88 comp,rCAG RNA binder,NOD2 RIPK2 PPI,ABHD5 PLIN5 PPI,PRMT1 FP inh,TLR9-MyD88 block,rCAG binder conf,DNA CAG counter,others
Cc1ccc(S(=O)(=O)N2[C@@H](CO)CO[C@H]2CC(=O)c2ccc(F)cc2)cc1,x,-1.3,-18.6,3.4,4.3,x,x,x,
CCOC(=O)CNC(=O)CSc1nnnn1-c1ccc(C)c(C)c1,-15.2,-2.4,4.4,7.3,0.0,-6.9,x,x,
Cc1c(Cl)cccc1NC(=O)Cn1cccc1,1.0,3.6,-0.5,4.8,3.1,-5.7,x,x,
Cc1cccc(NS(=O)(=O)c2nnc(NC(=O)C3CCCCC3)s2)c1,x,37.2*,1.6,-1.6,2.7,-3.5,20.3,5.3*,
COc1cc(NC(C)CCCN)c2nc(C)ccc2c1Oc1ccc(F)cc1 (centres undefined),x,8.5,2.7,-4.2,-2.1,1.7,x,x,
COc1ccc(C=NNC(=O)c2ccccc2NS(=O)(=O)c2cccs2)cc1O,x,35.7*,-1.9,5.0,-2.6,-5.3,36.7*,10.1*,
Cc1ccc(S(=O)(=O)N(CC(=O)Nc2ccc(Cl)cc2)C(=O)N2CCN(C)CC2)cc1,x,1.6,-17.1,-3.2,2.9,3.6,x,x,
CC1=Nc2ccc(C)cc2/C1=C/c1c(N)n2c(S(=O)(=O)C(C)C)nsc2nc1=O,-8.2,80.2*,3.0,1.9,2.8,-9.2,75.4*,37.4*,
Cc1nn(CCC(=O)N2CCN(S(=O)(=O)c3ccccc3)CC2)c(C)c1C,x,-2.9,-1.5,-2.4,-4.9,-4.5,x,x,
Cc1ccc(C)c(S(=O)(=O)/N=C2\C=C(NS(=O)(=O)c3ccccc3)C(=O)c3ccccc32)c1,x,67.5*,-0.3,-11.3,5.9,-9.4,90.1*,68.7*,
Nc1nonc1-c1nc2ccccc2n1CC(=O)N/N=C/c1ccc(-c2cccc(C(=O)O)c2)o1,3.9,61.5*,0.2,1.0,9.3,-1.6,46.4*,14.2*,
COc1ccc(-c2nnc(SCC(=O)Nc3ccc(S(=O)(=O)Nc4cc(C)nc(C)n4)cc3)n2-c2ccc(OC)cc2)cc1,x,48.8*,x,x,-6.0,x,43.6*,15.2*,
Cn1c(=O)c2c(nc(N3CCOCC3)n2C/C=C/c2ccccc2)n(C)c1=O,x,-4.4,-6.7,6.8,2.1,x,x,x,
CCCN1C(=O)c2ccc(C(=O)Nc3ccccc3C(=O)O)cc2C1=O,x,53.5*,-9.6,4.7,2.4,-3.7,36.0*,7.0*,
CCCOc1ccc(N2C(=O)CC(S/C(N)=N/N=C(\C)c3cccs3)C2=O)cc1 (centres undefined),0.0,65.7*,-4.6,-15.9,2.0,4.3,70.3*,26.0*,dCAG dye DR=>29.9
CCc1ccc(S(=O)(=O)/N=C2\C=C(NS(=O)(=O)c3ccccc3)C(=O)c3ccccc32)cc1,x,58.8*,-0.6,-6.4,5.6,5.7,88.9*,66.5*,
COc1ccccc1-c1cnc(C(O)c2ccc(SC)cc2)[nH]1 (centres undefined),x,0.8,8.3,-1.3,-1.4,x,x,x,
O=C(O)CN1C(=O)/C(=C\c2cc(Br)ccc2OCc2ccc(F)cc2)SC1=S,x,81.2*,-8.7,-7.4,1.9,2.7,89.4*,60.7*,
COc1ccc(-c2nnc(SCC(=O)Nc3ccc(C(=O)O)cc3)n2-c2ccc(Cl)cc2)cc1,x,46.5*,0.4,-3.8,-2.9,-9.2,49.6*,15.2*,
O=C(Cn1cc(COc2ccc(Cl)c(Cl)c2)nn1)NS(=O)(=O)c1ccccc1C(F)(F)F,x,59.5*,2.7,1.1,0.4,x,63.3*,15.7*,
Nc1ccc(C(=O)N/N=C\c2cc(N=Nc3cccc4ccccc34)ccc2O)cc1,3.2,39.1*,-1.3,-1.5,4.2,7.7,28.6,15.2*,
Cc1cc(NS(=O)(=O)c2ccc(NC(=O)c3oc4ccccc4c3C)cc2)no1,-11.7,40.7*,-0.3,-6.0,-2.0,6.9,41.0*,11.2*,
COc1ccccc1/C=C1\SC(=S)N(CCC(=O)Nc2cc(C)on2)C1=O,x,5.5,-4.6,-3.2,-4.2,-3.9,x,x,
CC(=O)[C@H]1CC[C@H]2[C@@H]3CC=C4C[C@@H](OS(=O)(=O)O)CC[C@]4(C)[C@H]3CC[C@]12C,x,39.3*,-10.4,-1.1,-1.5,-1.1,39.2*,9.8*,
COc1cc(/C=C2\C(=N)N3N=C(S(C)(=O)=O)SC3=NC2=O)ccc1OCCOc1ccccc1C,x,39.5*,1.4,1.1,3.5,-71.5,91.2*,76.0*,
SMILES,TLR4 MyD88 comp,rCAG RNA binder,NOD2 RIPK2 PPI,ABHD5 PLIN5 PPI,PRMT1 FP inh,TLR9-MyD88 block,rCAG binder conf,DNA CAG counter,others
CC(C)C1Nc2ccc(S(N)(=O)=O)cc2C2C=CCC21 (centres undefined),-11.5,27.9,-3.3,-4.9,8.4,2.5,x,x,
O=C(Cc1nnc(NC(=O)Nc2ccc(F)cc2)s1)Nc1ccccc1,9.9,37.6*,4.4,1.8,5.0,-11.0,27.2,14.8*,
CCc1ccc(NC(=O)c2ccc3c(c2)C(=O)N(Cc2ccco2)C3=O)cc1,-23.9,34.9*,-8.6,20.0,12.8,-3.8,23.1,14.3*,
Cc1ccc(NC(=S)NNC(=O)CSc2nc3sc4c(c3c(=O)n2-c2ccccc2)CCCC4)cc1,x,51.6*,x,x,-2.3,x,59.2*,22.2*,
COc1cc(/C=C2\SC(=Nc3ccccc3)N(CCc3c[nH]c4ccccc34)C2=O)ccc1OC(C)C(=O)O (centres undefined),-3.1,30.7,18.4,-1.9,4.3,-8.6,x,x,
CC(C)(C)c1ccc(OCCSc2nc3ccccc3n2CC(=O)O)cc1,x,39.1*,3.1,-9.8,0.0,-9.5,42.9*,10.9*,
COc1ccc(OC)c(/C=N/NC(=O)c2cccc3ccccc23)c1,x,1.1,-2.6,6.2,-2.4,-6.8,x,x,
O=C(NN=Cc1ccc(O)cc1O)c1ccccc1NS(=O)(=O)c1cccs1,x,43.4*,-0.5,6.2,-0.5,-5.5,41.1*,13.8*,
CC(C)NC(=O)c1ccc(CN2CCc3ccccc3C2)cc1,x,-1.5,10.8,0.2,-0.9,5.7,x,x,
Cc1cccc(NC(=O)CSc2nnc(-c3cccnc3)n2Cc2ccco2)c1C,x,5.9,x,x,0.9,x,x,x,
COc1ccc(OCC(=O)Nc2ccc(C(=O)Nc3ccccc3C(=O)O)cc2)cc1,x,72.5*,-2.1,0.3,14.6,-0.5,75.4*,30.4*,dCAG dye DR=i
